# Screening results deposited in PubChem by several laboratories.
# Only some compounds are listed: those with a hit (about 2.9% of all), similar ones and a draw of the others.
# FBA Mtb inh – inhibitors of M. tuberculosis fructose-bisphosphate aldolase. P9WQA3. purified M. tuberculosis FBA, fluorescence read-out. inhibition, % at 1 µM. 2.3% of 360,000 active. AID 588726; in the data active means inhibition above about 27%;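 further: 0% = vehicle and 100% = reference inhibitor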
# Target sequence (P9WQA3 whole entry, looked up): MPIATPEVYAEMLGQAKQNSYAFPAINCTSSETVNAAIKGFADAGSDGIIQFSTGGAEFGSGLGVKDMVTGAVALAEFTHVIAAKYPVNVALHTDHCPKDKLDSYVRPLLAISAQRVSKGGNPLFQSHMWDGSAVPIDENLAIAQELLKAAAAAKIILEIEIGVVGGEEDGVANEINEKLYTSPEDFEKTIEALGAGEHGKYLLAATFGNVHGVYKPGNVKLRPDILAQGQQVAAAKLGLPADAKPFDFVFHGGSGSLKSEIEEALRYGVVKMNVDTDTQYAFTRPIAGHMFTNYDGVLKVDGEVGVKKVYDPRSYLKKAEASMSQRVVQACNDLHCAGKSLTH
# Mtb hypoxia rep – reduces hypoxia-regulated biosensor signal in M. tuberculosis | fluorescence inhibition, % (test concentration not listed) | AID 1159583 | 0.1% of 300,000 active | M. tuberculosis hypoxia-regulated fluorescent reporter, fluorescence; in the data active means fluorescence inhibition mostly above about 23%, no sharp cut-off; inactive means mostly below about 17%
# BioA inh – blocks M. tuberculosis BioA enzyme activity | 0.096% of 360,000 active | purified M. tuberculosis BioA enzyme, plate reader | inhibition, % at 9.99 µM; in the data active means inhibition above about 40%
# GDH-TPI inh – GDH-TPI coupled enzyme inhibition counter-screen; inhibition, % at 4.8 µM; 1.2% of 360,000 active; GDH-TPI coupled enzyme counterscreen, NADH absorbance; in the data active means inhibition above about 30%;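 further: 0% = DMSO wells and 100% = wells lacking the enzyme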
# FadD28 FP inh – inhibitors of Mycobacterium tuberculosis FadD28 bisubstrate binding. FadD28 bisubstrate probe binding, fluorescence polarization. inhibition, % at 12.5 µM. 0.22% of 360,000 active. AID 588549; in the data active means inhibition above about 8.5%, passing the limit was not always enough
# Starred values were filed as active, the others as inactive; / = no result shown; + = active, no number.
SMILES,FBA Mtb inh,Mtb hypoxia rep,BioA inh,GDH-TPI inh,FadD28 FP inh
Cc1ccc(C=NNC(=O)c2cc(-c3cccnc3)nc3ccccc23)o1,-0.3,11.3,2.7,34.4*,-0.4
CC(=O)n1cc(C=NNC(=O)c2sc(C)nc2C)c2ccccc21,/,6.0,/,/,/
Cc1[nH]n(-c2ccccc2)c(=O)c1C=Nc1cccc(F)c1,-0.8,14.0,6.5,32.5*,-1.1
O=C(N/N=C/c1ccc(O)c(Br)c1)c1cc2c(ccc3ccccc32)o1,-0.3,/,1.0,26.8,-2.0
N#Cc1cc(-c2ccccc2)nc(NN)n1,-2.3,6.2,/,32.0*,0.0
CNc1nc(-c2ccc3c(c2)CCN3C(=O)c2cccc(F)c2)cs1,1.1,-8.0,/,31.0*,-1.0
CCOC(=O)c1cc2c(=O)n3ccccc3nc2n(C(C)C)c1=NC(=O)c1c(-c2c(F)cccc2Cl)noc1C,26.1,-4.9,/,3.0,-3.0
O=C(CNC(=O)c1cccs1)NN=Cc1ccc(O)cc1O,/,-0.3,/,/,/
CCCCc1[nH]c(=O)c(C#N)c2c1CCCC2,11.1,-3.0,/,12.5,-2.0
COc1ccc(/C=C2\SC(N)=NC2=O)cc1Br,-6.7,0.9,0.1,31.3*,-11.3
O=C(N/N=C/c1ccc(Br)s1)c1ccccc1[N+](=O)[O-],-3.1,/,1.9,37.7*,-9.1
N#Cc1nc(-c2cccs2)oc1NCc1ccccc1Cl,157.9*,/,-0.4,25.2,-1.7
CC(NC(=O)/C(C#N)=C/c1ccco1)c1ccccc1 (stereo not drawn),-0.9,1.7,-2.0,52.5*,-1.7
CSc1nc(C)cc(SCC(=O)NN=Cc2ccccc2)n1,/,5.4,/,/,/
Cc1c(C(=O)/C=C/N(C)C)nnn1-c1ccc(Cl)c(Cl)c1,-2.5,2.4,/,42.4*,4.3
Oc1ccccc1C=NNC(=S)NN=Cc1ccccc1O,-2.1,8.8,-0.1,44.7*,-0.2
COCc1cn(CC[C@H]2CC[C@H](NC(=O)Nc3c(C)noc3C)[C@@H](CO)O2)nn1,/,/,-1.8,/,/
COc1ccc(/C=C(/NC(=O)c2ccccc2)C(=O)NN=Cc2ccncc2)c(OC)c1,/,0.5,/,/,/
O=C(O)COc1ccccc1C=NNC(=O)c1cc(-c2ccccc2)nc2ccccc12,/,-10.4,/,/,/
CC1(C)CCC(=O)N2CCC3CC(OC(=O)Nc4ccc5c(c4)OCO5)CC1C32 (stereo not drawn),/,4.5,/,/,/
O=C(N[C@@H]1CC[C@@H](CCNC(=O)C2CCOCC2)O[C@H]1CO)c1ccncc1,/,/,-0.9,/,/
C[C@@H]1CN([C@H](C)CO)C(=O)c2cc(/C=C/c3ccccc3)cnc2O[C@H]1CN(C)S(=O)(=O)c1cn(C)cn1,/,/,1.5,/,/
Cc1cc(=O)n2[nH]c(C(=O)O)nc2n1,7.8,4.0,-1.2,4.2,-0.4
CN1CCN(CCCNC(=O)c2ccc3c(c2)N(Cc2ccc(F)cc2)CCS3)CC1,158.5*,7.1,3.6,7.0,-0.2
CCCC(=O)Nc1cccc(-c2nc3cc(C)c(C)cc3o2)c1,9.4,/,-1.9,5.2,-2.0
SMILES,FBA Mtb inh,Mtb hypoxia rep,BioA inh,GDH-TPI inh,FadD28 FP inh
CN(C)C(=O)c1cccc(-c2ccc3c(c2)[C@H]2[C@H](CCN2Cc2nccs2)[C@@H](CO)N3)c1,/,/,0.1,/,/
COc1ccc(N2CCN(C(=O)COC(=O)Cc3ccc(F)cc3)CC2)cc1,-0.1,9.0,0.8,-0.7,-1.3
Cc1cc(C)nc(N=C(N)Nc2ccc(S(N)(=O)=O)cc2)n1,/,10.5,/,/,/
CCN(CC)c1ccc(/C=N/NC(=O)c2ccco2)c(O)c1,4.4,/,/,41.3*,-0.7
COc1ccc(-c2cc3nc(-c4ccccc4)cc(N4CCN(C(=O)c5ccccc5)CC4)n3n2)cc1,2.9,/,/,9.0,-3.3
Cc1c(O)c(CN2CCCCC2)cc2c1oc(=O)c1ccccc12,2.7,-3.3,/,0.6,-0.7
COc1ccc2c(c1)CC/C(=C\c1ccc(OC)c(Cn3cccn3)c1)C2=O,-1.6,10.8,-1.2,38.3*,-4.5
O=C(O)c1ccc(/C=N\Nc2ccccn2)cc1,-3.0,/,/,54.1*,1.5
